High-throughput results deposited in PubChem by National Center for Advancing Translational Sciences (NCATS).
VACV Venus inh – inhibitors of vaccinia virus (Venus reporter). Vaccinia virus Venus reporter expression, fluorescence. Potency, µM (doses to about 36.5 µM), inactives show at the highest dose activity change, negative = inhibition, actives largely listed as inhibitors. 0.46% of 330,000 active; calls by dose curve; tested in A549 cells; note: potency is the fitted concentration of half-maximal effect; nearly all actives have a fitted effect of over 30% in size
Vaccinia mCherry – vaccinia inhibition (mCherry reporter); Vaccinia virus mCherry reporter infection, fluorescence; Potency, µM (top dose mostly 36.5 µM), without a hit: at the top dose activity change, negative = inhibition, hits mostly inhibitors; 0.63% of 310,000 active; AID 720579; calls by dose curve; tested in A549 cells; note: potency is the fitted concentration of half-maximal effect; nearly all actives have a fitted effect of over 35% in size
Sm TGR inh – inhibitors of Schistosoma mansoni thioredoxin glutathione reductase; AID 485364; 3% of 360,000 active; purified TGR, DTNB reduction, TNB absorbance 405 nm; Potency, µM (titrated, usually from 114 µM), inactives show at the highest dose activity change, negative = inhibition, hits mostly inhibitors; note: potency is the fitted concentration of half-maximal effect; nearly all actives have a fitted effect of over 60% in size
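First, TGR (20 nM dispensed) and NADPH were mixed with compound. Second, a 15 min room-temperature incubation followed. Third, further NADPH and then DTNB were added to start the reaction. Finally, TNB absorbance was monitored kinetically.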
FMDV antiviral – blocks foot and mouth disease virus; FMDV antiviral cell-based qHTS; Potency, µM (titrated, usually from 57.9 µM), for the others: top-dose activity change, negative = inhibition, usual class: inhibitors; 1.2% of 410,000 active; calls by dose curve; tested in HEK293T cells; note: read-out not given here; potency is the fitted concentration of half-maximal effect; nearly all actives have a fitted effect of over 45% in size
HCMV inh – inhibitors of human cytomegalovirus; HFF cells, HCMV-luciferase reporter, 72 h; stronger effect = lower value; activity change, negative = inhibition, % at 57.5 µM; 4.5% of 410,000 active; AID 1259415; in the data active = activity change below about -60%; inconclusive = no clear call, values can overlap the other calls; inactive = above about -39%
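Inhibition of viral replication was scored as loss of reporter luminescence in HFFs infected with HCMV-luciferase (MOI 1 PFU/cell) for 72 h; compounds tested at 2 doses, normalized to buffer and Salinomycin controls.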
HCV inhibitor – HCV inhibition | AID 651820 | 3.4% of 340,000 active | Potency, µM (doses to about 41.8 µM), without a hit: top-dose activity change, negative = inhibition, most hits filed as inhibitors | Huh7.5.1 HCVcc-Cre infection, luciferase reporter, 44 h; note: potency is the fitted concentration of half-maximal effect
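Infectious HCVcc-Cre (~0.5 moi) was added to cells just after compound, with cells seeded 4 h earlier at 1,000 per well. Luciferase activity after 44 h culture reported infection; substrate was incubated 15 min at room temperature before reading.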
* hit, by the source's call; i = inactive; ? = inconclusive; / = not tested or not shown; [ ] = remark or other dose. Sampled rows, rich in hits. Any-hit rate of the full collection: about 9.3%. Unless noted, calls come from the whole dose curve; as a rule, active = well fitted curve in the direction sought with a large enough effect; inconclusive = small, poorly fitted or top-dose-only effect, or another doubt; inactive = no such curve, though single readings can be large; an effect the other way counts as inactive or inconclusive. % is set by controls: 0 for no effect and ±100 for the full control effect.

SMILES	VACV Venus inh	Vaccinia mCherry	Sm TGR inh	FMDV antiviral	HCMV inh	HCV inhibitor
Cc1ccc(C)c2[nH]c(=O)c(CN(CC3CCCO3)C(=S)NCc3ccco3)cc12 (configuration not stated)	-21%	-4%	28µM*	7%	0	?
O=C(CN1CCN(Cc2ccccc2)CC1)N/N=C/c1ccc(Br)s1	-13%	-19%	-25%	-14%	-107*	-16%
CC(N)C(=O)c1ccco1 (configuration not stated)	-26%	/	6%	-18%	-68*	1%
Cc1cc(C)c(C#N)c(SCC(=O)c2ccc(Cl)cc2Cl)n1	-3%	0%	7%	/	-25	?
CN(C)CCc1cc2c(c3c1ccc1ccccc13)OCO2	/	/	-5%	-5%	?	7%
O=C(c1ccc(Cl)cc1)C1CCCN(Cc2ccc(Oc3ncccn3)cc2)C1 (configuration not stated)	/	/	-6%	?	-37	11µM*
O=C1CC2OCC=C3CN4CCC56c7cc([N+](=O)[O-])ccc7N1C5C2C3CC46 (configuration not stated)	-1%	i	-5%	2%	-88*	0%
Cc1cc(Cl)ccc1OCC(=O)OCC(=O)N1CCC(C(N)=O)CC1	/	/	-23%	-7%	-8	9%
CCSC1=NC(C)(C)C=C(/C=C/c2ccc(Cl)cc2Cl)N1	-30%	/	18µM*	?	8	?
O=C(CSc1n[nH]c(-c2ccc(S(=O)(=O)N3CCCCC3)cc2)n1)Nc1nccs1	-14%	-5%	4%	/	-36	4%
COc1ccc(-n2cc(CNCCCN3CCCC3=O)c(-c3ccccc3Cl)n2)cc1	/	/	45µM*	-26%	-33	-9%
Cc1cccc(N2CCN(C(=O)N3CCOCC3)CC2)c1C	?	-22%	0%	-19%	5	-22%
COc1ccccc1N(O)C1CC(=O)N(c2ccc(F)cc2)C1=O (configuration not stated)	/	/	3.5µM*	46%	23	0%
COCCCN1CCN(C2Cc3ccccc3Sc3ccc(Cl)cc32)CC1 (configuration not stated)	?	?	-2%	-9%	-2	-15%
O=C(CSc1nc2ccccc2[nH]1)N1CCN(c2ccc(F)cc2)CC1	-14%	-30%	-21%	?	-33	-16%
C1CCCCCC(NCCN2CCNCC2)CCCCC1	-12%	-25%	-11%	-11%	-28	1.3µM*
Cc1cccc(NC(=S)N2CC3CC(C2)c2cccc(=O)n2C3)c1C (configuration not stated)	-9%	-15%	-5%	-21%	11	2%
O=C(c1ccc(Cl)cc1)C1CCCN(Cc2cnn(-c3ccccc3)c2)C1 (configuration not stated)	-19%	-26%	4%	-26%	-2	22µM*
O=C(Nc1ccnn1C1CCN(Cc2ccc(F)cc2)CC1)C1CC1	/	/	7%	13%	?	4%
N#CC1(NC(=O)CSc2nc3ccc([N+](=O)[O-])cc3s2)CCCCC1	-6%	-7%	-9%	?	-81*	?
CN1CCCC(C(=O)c2ccc(Cl)cc2)C1 (configuration not stated)	/	/	35µM*	4%	34	-15%
CN(C)C/C=C/C(=O)Nc1cccc(-c2c[nH]c3ncnc(Oc4ccc(NC(=O)CC(=O)Nc5ccc(F)cc5)cc4F)c23)c1	-22%	i	/	-5%	/	-26%
O=[N+]([O-])c1ccc(CN2CCN(c3ncccn3)CC2)cc1	/	/	-2%	-13%	?	5%
O=S1(=O)CCOC[C@H](c2ccccc2)N1Cc1cccc(F)c1	-7%	i	0%	10%	-14	12%
NC(=S)NNc1ccnc2cc(Cl)ccc12	-20%	?	7%	-15%	-13	-30%
SMILES	VACV Venus inh	Vaccinia mCherry	Sm TGR inh	FMDV antiviral	HCMV inh	HCV inhibitor
CCOc1ccc(S(=O)(=O)N2CCN(Cc3ccc4c(c3)OCO4)CC2)cc1OCC	-13%	-17%	-1%	-1%	20	-25%
CN1c2cc(Cl)ccc2-c2nc(SCC(=O)Nc3ccc(F)cc3F)ncc2S1(=O)=O	-30%	?	8%	?	-63*	/
Brc1ccc(-c2nc3ncccn3c2NC2CCCCC2)o1	0%	-23%	35µM*	?	?	-15%
COc1ccc(-c2ccc3[nH]c4c(c3c2)CCN2C(=O)[C@@H]([C@H](C)O)[C@@H](N(C)C(=O)Nc3ccccc3)C[C@@H]42)cc1	-27%	-19%	/	-6%	4	/
CC1(C)CC(=O)C(CC(=O)Nc2ccc(S(N)(=O)=O)cc2)=C(O)C1	/	/	-35%	-8%	35	5%
Cc1cc2c(cc1C)N(C(=O)CSc1nncn1C)C(C)(C)c1ssc(=S)c1-2	-16%	i	7%	/	-9	?
CCCCSc1nnc(-c2ccc(C)cc2)c2ccccc12	-29%	?	-3%	-1%	-6	?
CCN1CCN(S(=O)(=O)c2ccc(Cl)c(C(=O)Nc3ccccc3N3CCCCC3)c2)CC1	-25%	-30%	5%	3%	-28	13µM*
CCn1c(SCc2nc3ccccc3c(=O)[nH]2)nnc1C(C)NC(=O)c1ccccc1 (configuration not stated)	-11%	i	0%	0%	-27	-8%
Cc1ccccc1N1C(=O)CC(N(O)c2ccccc2)C1=O (configuration not stated)	/	/	40µM*	22%	51	-4%
Cc1ccc2c(c1)cc(CN(Cc1cccnc1)C(=O)NCc1ccccc1)c1nnnn12	/	/	0%	4%	29	-5%
CC(NC(=O)c1ccc(Cl)cc1Cl)C(c1ccccc1)N1CCOCC1 (configuration not stated)	-7%	-11%	18%	14%	-66*	13%
CCOc1ccc(CCNC(=O)c2cnc3sc(N4CCCC4)nn3c2=O)cc1	?	?	5%	28µM*	-24	/
Cc1ccc(C(=O)N2CCc3cc(CNC(=O)c4ccnn4C)ccc32)cc1	?	-16%	0%	?	-70*	/
COc1ccccc1C(=O)O/N=C(\N)c1ccccc1Cl	/	/	-9%	54%	16	-14%
O=C(c1cnc2n(c1=O)CCS2)N(c1ccccc1)C1CCCCC1	-1%	i	-12%	-1%	15	18%
CCOCCCn1c(=N)c(S(=O)(=O)c2ccc(Cl)cc2)cc2c(=O)n3cccc(C)c3nc21	-7%	-18%	-4%	-3%	-4	/
COc1ccc(-n2c(CN3CCN(c4ccccc4)CC3)nc3ccc([N+](=O)[O-])cc3c2=O)c(OC)c1	-5%	-9%	?	-8%	-79*	-25%
O=C(COc1ccc2c(-c3ccccc3)cc(=O)oc2c1)Nc1ccc(CN2CCOCC2)cc1	-2%	-3%	-9%	-25%	-33	?
